An excerpt weighted towards active compounds, which were near 0.81% of everything screened.
LRH-1 inv ag = NR5A2 inverse agonism in reporter assay | HEK293T StAR-luciferase reporter, LRH-1 transfected, 24 h | 360,000 tested, 0.13% active | O00482 | inhibition, % at 3.6 µM;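 active means inhibition above the mean inhibition of all tested compounds plus 3 SD, cut at about 73% in these data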;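 further: 0% = DMSO wells and 100% = reporter-only cells lacking LRH-1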
NCOA1 inh = human NCOA1 inhibition | Q15788 | HEK293 GAL4-SRC1 luciferase reporter, luminescence | inhibition, % at 3.6 µM | 360,000 tested, 0.12% active | AID 588354;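 active means inhibition above the campaign mean plus 3 SD, with each screening campaign given its own cutoff, cut at about 60% in these data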;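 further: 0% = DMSO treated cells and 100% = gossypol at 36 µM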
NCOA2 inhibitor = inhibits human steroid receptor coactivator 2; 370,000 tested, 0.17% active; AID 651957; inhibition, % at 9 µM; Q15596; HEK293 GAL4-SRC2 luciferase reporter, luminescence;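 active means inhibition above the mean inhibition of all tested compounds plus 3 SD, set per campaign, cut at about 52% in these data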;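 further: 0% = DMSO treated cells and 100% = cells given Gossypol at 36 µM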
NR2F2 inh = blocks human COUP-TFII nuclear receptor. P24468. HEK293T NGFI-A luciferase reporter, luminescence. inhibition, % at 8.6 µM. 370,000 tested, 0.7% active. AID 686940;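 active means inhibition above a per-plate cutoff, mean inhibition of test wells between control levels plus 3 SD, cut at about 38% in these data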;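 further: cells cotransfected with COUP-TFII expression vector driving the NGFI-A reporter; 0% = median of COUP-TF2 test wells and 100% = reporter-only cells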
NCOA3 inh = inhibitors of human steroid receptor coactivator 3 (SRC3) | 360,000 tested, 0.17% active | HEK293 GAL4-SRC3 luciferase reporter, luminescence | Q9Y6Q9 | inhibition, % at 3.6 µM;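 active means inhibition above a per-campaign cutoff, the mean of all compounds plus 3 SD, cut at about 60% in these data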;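 further: 0% = DMSO-treated cells and 100% = gossypol-treated cells at 36 µM; higher means less SRC3-driven luciferase light from the GAL4 reporter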
Target sequence (Q9Y6Q9 whole entry, looked up, the tested form may be a part): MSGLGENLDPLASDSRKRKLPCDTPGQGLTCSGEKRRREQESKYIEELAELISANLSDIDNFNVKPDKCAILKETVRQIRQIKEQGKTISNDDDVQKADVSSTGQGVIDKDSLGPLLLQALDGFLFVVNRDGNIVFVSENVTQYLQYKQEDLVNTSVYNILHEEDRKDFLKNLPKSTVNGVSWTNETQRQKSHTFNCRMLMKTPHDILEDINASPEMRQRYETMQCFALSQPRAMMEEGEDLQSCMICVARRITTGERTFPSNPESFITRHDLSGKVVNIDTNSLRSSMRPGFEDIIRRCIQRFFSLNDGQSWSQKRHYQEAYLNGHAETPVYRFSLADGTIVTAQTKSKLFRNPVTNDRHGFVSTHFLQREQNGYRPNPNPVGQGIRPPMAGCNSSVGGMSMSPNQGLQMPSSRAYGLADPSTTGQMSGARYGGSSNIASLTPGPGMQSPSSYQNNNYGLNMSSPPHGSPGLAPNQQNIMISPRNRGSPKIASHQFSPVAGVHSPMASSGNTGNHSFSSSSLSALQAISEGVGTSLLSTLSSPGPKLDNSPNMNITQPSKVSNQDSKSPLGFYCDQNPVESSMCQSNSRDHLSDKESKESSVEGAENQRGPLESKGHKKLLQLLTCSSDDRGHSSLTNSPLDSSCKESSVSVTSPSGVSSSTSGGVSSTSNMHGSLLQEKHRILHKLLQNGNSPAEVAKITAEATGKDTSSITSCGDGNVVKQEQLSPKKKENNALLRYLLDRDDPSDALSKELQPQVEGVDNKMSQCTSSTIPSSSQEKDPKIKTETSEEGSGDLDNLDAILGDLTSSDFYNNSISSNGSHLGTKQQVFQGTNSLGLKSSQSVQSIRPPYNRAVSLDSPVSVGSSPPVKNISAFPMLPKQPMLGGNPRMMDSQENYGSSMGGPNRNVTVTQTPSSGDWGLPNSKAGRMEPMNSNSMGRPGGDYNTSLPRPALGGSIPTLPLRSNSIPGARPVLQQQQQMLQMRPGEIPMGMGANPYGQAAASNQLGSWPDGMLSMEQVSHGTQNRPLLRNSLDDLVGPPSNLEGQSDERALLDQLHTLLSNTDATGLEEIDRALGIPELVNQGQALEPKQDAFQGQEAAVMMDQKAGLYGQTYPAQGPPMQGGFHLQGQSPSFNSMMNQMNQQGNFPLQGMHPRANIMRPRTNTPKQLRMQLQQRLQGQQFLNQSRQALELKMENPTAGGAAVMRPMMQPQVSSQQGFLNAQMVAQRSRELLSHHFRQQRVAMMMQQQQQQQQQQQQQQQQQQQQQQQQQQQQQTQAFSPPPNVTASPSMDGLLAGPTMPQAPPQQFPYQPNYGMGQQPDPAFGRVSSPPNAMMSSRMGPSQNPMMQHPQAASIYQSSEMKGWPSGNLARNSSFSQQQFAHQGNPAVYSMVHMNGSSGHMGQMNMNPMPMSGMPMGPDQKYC
Gal4-VP16 ctr = VP16 inhibition counter-screen for COUP-TFII; shares compounds with NR2F2 inh; HEK293 Gal4-VP16 luciferase reporter, luminescence; inhibition, % at 8.5 µM; 2,500 tested, 25% active; in the data active means inhibition above about 13%
COUP-TFII conf = confirmation of human COUP-TFII (NR2F2) inhibitors; shares compounds with NR2F2 inh; 2,500 tested, 45% active; inhibition, % at 8.5 µM; HEK293 NGFI-A luciferase reporter, luminescence;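 active means mean inhibition over three repeats above a set limit taken from the earlier primary screen, cut at about 38% in these data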;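 further: 100% = cells given the luciferase reporter alone without the COUP-TF2 vector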
The depositor's hits bear a star; . = not tested or not shown.

SMILES	LRH-1 inv ag	NCOA1 inh	NCOA2 inhibitor	NR2F2 inh	NCOA3 inh	Gal4-VP16 ctr	COUP-TFII conf
Cc1cc(C)c(C#N)c(SCc2nnc(-c3ccccc3[N+](=O)[O-])o2)n1	-163	-93	-47	-47	-68	.	.
NS(=O)(=O)c1ccc(NC(=O)COc2ccc(C(=O)c3ccc(F)cc3)cc2)cc1	2	13	36	38*	22	-1	8
Cc1ccc(C(=O)NCC(=O)OCCOc2cccc(Cl)c2)cc1	-4	8	-4	-9	-6	.	.
COc1ccc(-c2cc(C3CCN(c4ccc(C(C)=O)cc4[N+](=O)[O-])CC3)[nH]n2)cc1	-12	7	27	42*	19	-3	19
CCN1CCN(C(=O)c2cc(COc3ccc4ncccc4c3)on2)CC1	12	20	1	38*	6	-2	19
COc1cc(CNc2ccc(CNc3ncn[nH]3)cc2)ccc1OCC(=O)NC(C)(C)C	51	-5	30	42*	7	2	17
O=C(O)c1cc(N/N=C/c2ccc3c(c2)OCO3)ccc1Cl	-189	-151	-50	-18	-176	.	.
Cc1cccc(N(C(=O)c2snc(C(N)=O)c2N)C(C(=O)NC2CCCC2)c2ccncc2)c1 (centres undefined)	4	-10	-30	-2	-32	.	.
COc1cc(C)ccc1OCCOCCOc1ccccc1[N+](=O)[O-]	-3	-18	-30	-14	0	.	.
Cc1ccc(-c2noc(CCCC(=O)NC3CCCC3)n2)cc1	19	5	53*	48*	29	16*	15
CC(C)(C)c1ccc(C(CC(=O)O)NC(=O)CSc2ccccc2)cc1 (centres undefined)	5	-11	1	7	12	.	.
COc1cccc(CN2C(=O)C(C)N(C(=O)c3c(F)cccc3F)c3ccccc32)c1 (centres undefined)	-6	8	5	50*	22	8	19
O=C(c1ccoc1)N1CCN(c2cc(-c3ccccc3)nc3cc(-c4ccccc4)nn23)CC1	14	0	11	14	-9	.	.
CCOC(=O)[C@]12CCC=C1N(Cc1cccc3ccccc13)C(=O)[C@H](CC(=O)NCc1ccc(OC)c(OC)c1)C2	2	.	2	37*	.	-6	13
Cc1c(CCC(=O)N[C@@H](C)C(=O)O)c(=O)oc2cc3oc4c(c3cc12)CCCC4	5	9	67*	47*	1	33*	36
Cc1cc(NC(=O)C23CC4CC(CC(C4)C2)C3)n[nH]1	2	-1	0	3	8	.	.
c1ccc2c(c1)[nH]c1c(N3CCSCC3)ncnc12	32	11	28	26	7	.	.
CCN(CC)S(=O)(=O)c1cccc(NC(=O)c2cncc(Br)c2)c1	-22	11	2	13	-8	.	.
Cc1nn(C)c(C)c1NC(=O)COc1ccc(F)cc1Br	-4	3	-3	22	3	.	.
CCC(NC(=O)Nc1nnc(C(F)(F)F)s1)(C(F)(F)F)C(F)(F)F	62	56	24	67*	76*	17*	60*
Cc1c(CCC(=O)N2CCC(C(=O)O)CC2)c(=O)oc2cc3oc4c(c3cc12)CCCC4	-6	-4	63*	61*	-53	12	28
COc1ccc(CN(C)C(=O)CCc2ccc(S(=O)(=O)N3CCCCCC3)cc2)c(OC)c1	21	-3	-9	5	13	.	.
Cc1ccc(-c2cc(N)n(Cc3ccc(Cl)cc3)n2)cc1	38	-5	-21	48*	0	-19	21
O=C(Nc1ccc2cn[nH]c2c1)c1c(Cl)cccc1Cl	7	-1	21	-7	6	.	.
O=c1c2ccccc2oc2cc(C#CC3(O)CCCCC3)ccc12	53	65*	50	69*	62*	5	67*
SMILES	LRH-1 inv ag	NCOA1 inh	NCOA2 inhibitor	NR2F2 inh	NCOA3 inh	Gal4-VP16 ctr	COUP-TFII conf
CC(=O)Nc1ccc(SCC(=O)c2cc(C)n(Cc3cccs3)c2C)cc1	53	44	31	67*	39	12	73*
COc1ccccc1NS(=O)(=O)c1cc(C(=O)NC2CCN(Cc3ccccc3)CC2)ccc1C	.	.	-21	68*	.	6	45*
CCOC(=O)c1csc(NC(=O)C2CCCN(S(=O)(=O)c3ccc([N+](=O)[O-])cc3)C2)n1 (centres undefined)	.	.	14	46*	.	-7	23
O=C(NC1CCCCCC1)c1ccc(CS(=O)Cc2ccccc2Cl)o1 (centres undefined)	0	-12	0	-15	-4	.	.
O=C(CNc1cccc(S(=O)(=O)N2CCCCC2)c1)Nc1ccc(C(F)(F)F)cc1	9	15	6	38*	7	-1	5
O=C(c1ccc(Oc2ccc([N+](=O)[O-])cc2Cl)cc1)N1CCCC1	42	-5	33	0	3	.	.
COc1cc(C)c(Br)cc1S(=O)(=O)NCc1ccccc1	-1	1	0	-2	1	.	.
CCCn1c(=O)c(C(=O)NCc2ccccc2Cl)c(O)c2ccccc21	-2	13	-19	17	11	.	.
CN(c1ccc(OCC(=O)Nc2ccc(S(N)(=O)=O)cc2)cc1)S(=O)(=O)c1ccc(F)cc1	11	-6	-2	19	23	.	.
Cc1cc(Br)c(S(=O)(=O)NCc2ccncc2)cc1C	33	13	15	54*	11	8	47*
Cc1ccc(-c2csc(N3CCN(CCCn4c(-c5ccncc5)nc5ccccc54)CC3)n2)cc1	-26	-5	0	53*	1	1	29
Oc1cnc2ccccc2c1CN1CCOCC1	11	0	2	20	4	.	.
COc1cccc(OCc2cc(C(=O)N(Cc3nccn3C)C(C)C)no2)c1	1	-12	-15	-2	-12	.	.
COc1ccc(-n2c(-c3ccc(Cl)cc3)c[n+]3c2CCc2ccccc2-3)cc1	55	23	29	51*	49	18*	44*
CN1CCN(Cc2c(O)ccc3occ(C(=O)c4ccccc4)c23)CC1	-3	1	-19	16	6	.	.
Cc1cccc(-n2ncc3c2CCCC3NC(=O)Cc2c(C)noc2C)c1C (centres undefined)	28	1	16	42*	-11	-1	36
COc1cccc(S(=O)(=O)N2CCN(C(=O)c3ccco3)CC2)c1	3	-2	-5	6	4	.	.
Cc1ccc2nc(NC(=O)CCCc3nc4ccccc4s3)sc2c1	-77	-53	-35	-25	-73	.	.
O=C(O)CNS(=O)(=O)c1ccc(Br)s1	-7	1	-9	3	11	.	.
Cc1c(C)c2ccc(OCC(=O)Nc3ccccn3)c(C)c2oc1=O	76*	74*	69*	78*	81*	82*	98*
CC(C)c1ccc(CC(=O)N2CCC2(C)C(=O)Nc2cnc3ccccc3c2)cc1 (centres undefined)	-11	-4	0	45*	3	-3	11
CCOc1cc(C2NC(=O)NC(C)=C2C(=O)OCC2CCCCC2)ccc1O (centres undefined)	18	10	9	-1	8	.	.

Source: PubChem
